The values below come from PubChem BioAssay (EPA / NIEHS).

Results filed as inconclusive are left out. Calls of active or inactive are those of the source. The calls were made as follows: active = hit-call score of the fitted dose curve at least 0.9, where 1 is the maximum; inconclusive = response in the unintended direction; inactive = score below 0.9.

Glyceraldehyde-3-phosphate dehydrogenase (Homo sapiens), sequence (P04406 whole entry, looked up): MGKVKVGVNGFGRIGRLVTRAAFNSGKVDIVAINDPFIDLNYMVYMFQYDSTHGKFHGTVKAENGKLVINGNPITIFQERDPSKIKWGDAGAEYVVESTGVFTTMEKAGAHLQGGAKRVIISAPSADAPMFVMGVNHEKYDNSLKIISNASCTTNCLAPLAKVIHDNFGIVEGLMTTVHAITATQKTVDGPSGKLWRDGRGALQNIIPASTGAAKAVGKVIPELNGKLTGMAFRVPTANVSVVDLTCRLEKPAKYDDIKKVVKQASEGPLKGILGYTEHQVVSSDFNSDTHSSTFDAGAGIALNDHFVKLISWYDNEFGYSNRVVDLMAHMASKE

Read-out in this assay: Glyceraldehyde-3-phosphate dehydrogenase (Homo sapiens) (UniProt P04406)
Nature of the assay: CLD_GAPDH_48hr: CellzDirect (CLD) Gene Expression Assay for Baseline Control (Glyceraldehyde 3-phosphate dehydrogenase) at 48 hours (AID 2283706).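 Also: active means higher GAPDH mRNA than DMSO vehicle.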 As to the method: CLD_48hr is a cell-based, multiplexed-readout assay that uses hepatocyte, a human liver primary cell, with measurements taken at 48 hours after chemical dosing in a 96-well plate.CLD_GAPDH_48hr is one of 16 assay component(s) measured or calculated from the CLD_48hr assay. It is designed to make measurements of mRNA induction, a form of inducible reporter, as detected with chemiluminescence signals by Quantitative Nuclease Protection Assay (qNPA) technology.Data from the assay component CLD_GAPDH_48hr was analyzed at the endpoint, CLD_GAPDH_48hr, in the positive analysis fitting direction relative to DMSO as the negative control and baseline of activity. Using a type of inducible reporter, gain-of-signal activity can be used to understand changes in the reporter gene as they relate to the gene GAPDH. Furthermore, this assay endpoint can be referred to as a secondary readout, because this assay has produced multiple assay endpoints where this one serves a background control function. To generalize the intended target to other relatable targets, this assay endpoint is annotated to the background measurement intended target family, where subfamily is baseline control.
Human hepatocyte cultures were treated daily for two consecutive days with fresh dosing solutions containing appropriate concentrations of the 320 ToxCast chemicals (chemical identities were blinded to CellzDirect and other ToxCast collaborators), vehicle control (0.2% DMSO), and positive control inducers as summarized in Table 1. Due to the large number of treatment groups and chemicals examined, the ToxCast chemicals were divided into two groups (spanning two independent cultures of hepatocytes from separate donor preparations (Hu778: ToxCast plates 1 and 2; Hu776: ToxCast plates 3 and 4). Each preparation of human hepatocyte cultures was treated with respective vehicle control, medium only control, set of six positive controls/reference chemicals for the five hepatic receptor pathways, and a subset of eight of the ToxCast chemicals (indoxacarb, pyrithiobac-sodium, norflurazon, cyhalofop-butyl, methomyl, thiram, acetochlor, and propiconazole). These replicate data, coupled with internal replicates designed within the blinded ToxCast chemical library, provided additional data to evaluate interindividual differences between hepatocyte preparations and their potential impact on chemical profiles.Cell morphology and integrity were evaluated using phase-contrast microscopy as an indicator of hepatocyte cell health (Tyson & Green, 1987). Cultures for each treatment group (i.e., media, vehicle [0.2% DMSO], positive control inducers [multiple concentrations], and the ToxCast chemicals [multiple concentrations]) were observed and cell morphology was assessed relative to vehicle control cultures at each harvest time point (0, 6, 24, or 48 h). […] Images were evaluated at the conclusion of the study to assess changes in cell integrity and account for the effects of chemical exposure on uncharacteristic changes in concentration-dependent gene expression profiles. The results from these determinations of apparent cytotoxicity were annotated (yes/no) alongside the corresponding qNPA data for reference.At the conclusion of each treatment period, hepatocyte cultures (96-well) were washed with 1 volume of HBSS, lysed by addition of 25 ul ArrayPlate lysis buffer (HTG, Tucson, AZ), and 70 ul/well of Denaturation Oil, denatured by incubation at 95C for 10 min, and frozen at approximately -70C until analysis by nuclease protection assay (qNPA) (Roberts et al., 2007). For qNPA analysis, cell lysates were thawed at 50C for approximately 30 min, qNPA probes were added, and samples were incubated at 95C for 10 min to begin the detection process by denaturing the target RNA, dissociating the duplexes and secondary structure hybridization. At the conclusion of the hybridization period, S1 nuclease reagent was added to each sample to digest all nonprotected nucleotides at 50C for 60-90 min. […]
With `COCCO`, the outcome was inactive.
The same measure for `Cc1nn(C)c(Oc2ccccc2)c1C=NOCc1ccc(C(=O)OC(C)(C)C)cc1`: “inactive”.
On to `CCN(CC)C(=O)c1cccc(C)c1`, for which the call was inactive.
In the case of `CC(C)(c1ccc(O)cc1)c1ccc(O)cc1` it was “inactive”; in that of `N#CSCSc1nc2ccccc2s1`, “inactive”.
In the case of `COC(=O)c1ccc(I)cc1S(=O)(=O)NC(=O)Nc1nc(C)nc(OC)n1` it was “inactive”; in that of `CCCOC(=O)NCCCN(C)C`, “inactive”.
In the case of `S=C([S-])NCCNC(=S)[S-].[Mn+2]` it was “inactive”; in that of `C=CCOC(Cn1ccnc1)c1ccc(Cl)cc1Cl` (stereo not drawn), “inactive”.
As for `COC(=O)c1cccc(C)c1S(=O)(=O)NC(=O)Nc1nc(OCC(F)(F)F)nc(N(C)C)n1`, the molecule was called inactive.
On to `COc1nc(C)nc(NC(=O)NS(=O)(=O)c2ccccc2OCCCl)n1`, for which the molecule was called inactive.
The same measure for `CCCCCCC(C)OC(=O)COc1nc(F)c(Cl)c(N)c1Cl` (stereo not drawn): “inactive”; for `CCCCCOC(=O)COc1cc(N2C(=O)C3=C(CCCC3)C2=O)c(F)cc1Cl`: “inactive”; for `CCCOC(=O)c1ccc(C(=O)OCCC)nc1`: “inactive”.
As for `OB(O)O`, the outcome was inactive.
On to `COC(=O)c1c(Cl)nn(C)c1S(=O)(=O)NC(=O)Nc1nc(OC)cc(OC)n1`, for which the outcome was inactive.
Regarding `S=C(S)NCCNC(=S)S.[Mn+2].[S-]C([S-])=NCCN=C([S-])[S-].[Zn+2]`, the call was inactive.
The same measure for `C#CCOC(=O)[C@@H](C)Oc1ccc(Oc2ncc(Cl)cc2F)cc1`: “inactive”; for `CCC(C)OC(=O)N1CCCCC1CCO` (stereo not drawn): “inactive”; for `O=C(O)C1(C(=O)Nc2ccc(Cl)cc2Cl)CC1`: “inactive”.
In the case of `Oc1ccc(C(c2ccc(O)cc2)C(Cl)(Cl)Cl)cc1` it was “inactive”; in that of `CCSC(=O)N(CC(C)C)CC(C)C`, “inactive”; in that of `CCNc1nc(N)nc(Cl)n1`, “inactive”.
The same measure for `CCCCC(CC)COC(=O)c1ccccc1C(=O)O` (stereo not drawn): “inactive”.
As for `CCOC(=O)[C@H](C)Oc1ccc(Oc2nc3ccc(Cl)cc3o2)cc1`, the molecule was called inactive.
With `CCOC(=O)C(C)Oc1ccc(Oc2nc3ccc(Cl)cc3o2)cc1` (stereo not drawn), the call was inactive.
In the case of `CCCN(CCC)C(=O)SCC` it was “inactive”; in that of `CCOC(=O)COc1cc(-n2ncc(C(F)(F)F)c(C)c2=O)c(F)cc1Cl`, “inactive”.
In the case of `CC1(C)C(C=C(Cl)Cl)C1C(=O)OCc1cccc(Oc2ccccc2)c1` (stereo not drawn) it was “inactive”.
In the case of `CCCCOC(=O)C(C)Oc1ccc(Oc2ccc(C(F)(F)F)cn2)cc1` (stereo not drawn) it was “inactive”.
Turning to `COC(=O)c1ccccc1C(=O)O`, the molecule was classed as inactive.
Consider `COC(=O)c1ccc(CNS(C)(=O)=O)cc1S(=O)(=O)NC(=O)Nc1nc(OC)cc(OC)n1`, for which the call was inactive.
The same measure for `CCC(O)=C1C(=O)CC(C(=O)O)CC1=O` (stereo not drawn): “inactive”.
